# Test results: PubChem BioAssay (NCATS)
# Records with an inconclusive call do not appear. A call without a number means that no potency is given here. Active and inactive are the calls of the source. The call rests on the fitted dose curve; in most records, active means well fitted curve in either direction with a large enough effect (not every such curve was filed as active); inconclusive means small, poorly fitted or top-dose-only effect, or another doubt; inactive means flat fitted curve, though single readings scatter.
# Target: Mitogen-activated protein kinase 10 (Mus musculus) (UniProt Q61831)
# Assay: JNK3 AlphaScreen Assay (AID 530);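 further: kinase came from lysate of stimulated human HepG2 cells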
# Conditions: JNK3 lysate, c-Jun phosphorylation; series mostly up to 11.4 µM
# Text: NIH Chemical Genomics Center [NCGC]
# NIH Molecular Libraries Screening Centers Network [MLSCN]
# The c-jun N-terminal kinase (JNK) family are serine/threonine protein kinases that phosphorylate c-jun, a component of the transcription factor […] (AP-1). JNK kinases are members of the mitogen-activated protein kinase family including the extracellular regulated kinases and p38 kinases. Three JNK genes (JNK 1, 2, and 3) have been identified in humans so far. JNK1 and JNK2 have a broad distribution and JNK3 is primarily found in neuronal tissues and cardiac myocytes.
# JNK3 has been under consideration as a target for the treatment of neurodegenerative disorders. […] JNK pathway is also involved in pathological process in a mouse model of Parkinson's disease (Xia et al., 2001).
# Given these potential tissue distributions and links to neuroprotection, JNK3 inhibitors should provide useful investigational tools to study the role of this kinase in several diseases including, arthritis, stroke, myocardial infarction, ischemic injury and Parkinson's disease.
# A homogeneous AlphaScreen is developed to measure the activity of JNK3. AlphaScreen is a two bead-based proximity-dependent chemical energy transfer luminescent assay platform. The phosphorylation of a biotinylated c-jun substrate by JNK3 can be detected with an antibody raised against phosphorylated c-jun. This process brings streptavidin donor beads and Protein-A acceptor beads to within a proximity range of <200 nm, and subsequently lead a chemical luminescent reaction upon exciting donor beads with 680 nm laser excitation light. Inhibition of JNK3 activity by small molecules and subsequent decrease in the antibody binding to biotinylated c-jun could attenuate or abolish this chemical luminescent reaction.
# Yang DD, Kuan CY, Whitmarsh AJ, Rincon M, Zheng TS, Davis RJ, Rakic P and Flavell RA (1997) Absence of excitotoxicity-induced apoptosis in the hippocampus of mice lacking the Jnk3 gene. Nature 389:865-870. [PMID: 9349820]
# Herdegen T, Claret FX, Kallunki T, Martin-Villalba A, Winter C, Hunter T, and Karin M (1998) Lasting N-terminal phosphorylation of c-Jun and activation of c-Jun N-terminal kinases after neuronal injury. J.Neurosci. 18:5124-5135. [PMID: 9651196]
# Xia XG, Harding T, Weller M, Bieneman A, Uney JB and Schulz JB (2001) Gene transfer of the JNK interacting protein-1 protects dopaminergic neurons in the MPTP model of Parkinson's disease. Proc.Natl.Acad.Sci.U.S.A. 98:10433-10438.
# NCGC Assay Protocol Summary:
# GST-cJun (1-79) (Stratagene, La Jolla CA, #205145) was biotnylated by PerkinElmer (PerkinElmer-BioSignalInc. Montreal, Canada) and was detectable by the streptavidin Donor beads. Anti-(phospho)cJun (Ser73) antibody was from UpState (Charlottesvilles, VA, #06-659). JNK3-containing lysates were generated from HepG2 cells and pre-activated by interleukin1-beta and tumor necrosis factor alpha. All reagents were stored at -20 C before using. Phosphorylated biotinylated-GST-cJun was recognized by Anti-(phospho)cJun (Ser73) antibody and this process brings acceptor and donor beads together. Therefore JNK3 phosphorylation of cJun can be measured by Alpha reading by EnVision (PerkinElmer, Boston, MA).
# The composition of kinase buffer was (in mM) 20 tris- HCl (pH 7.6) 10 MgCl2, 1 DTT, and 0.1 Na3VO4 and 0.01% Tween-20. Beads were diluted in detection buffer containing (in mM) 20 tris-HCl (pH 7.7), 20 NaCl and 80 EDTA and 0.3% BSA. The assay was performed at room temperature. All compounds were screened as titrations from 0.6 nM to 46 uM final concentration. The assay was performed in 1536-well format (white solid bottom and untreated) as follows:
# Sequence,Parameter,Value,Description
# 1,Reagent,3 uL,Biotin-GST-cJun, Anti-(phospho)cJun and pre-activated JNK3-containing lysates
# 2,Compound,23 nL,Final concentration was 0.6nM to 46uM
# 3,Time,15 minutes,Room Temperature
# 4,Reagent,1 uL,ATP final concentration 10uM
# 6,Reagent,0.5 uL,2ng/well bead mixture
# […]
row,SMILES,Potency
1,Oc1c(Br)cc(CN(Cc2cc(Br)c(O)c(Br)c2)C2CCCCC2)cc1Br,inactive
2,S=C1N[C@H](c2ccccc2)N[C@H](c2ccccc2)S1,inactive
3,CC(C)Cn1cnc2c(SCc3ccccn3)nc(N)nc21,inactive
4,O=C(CC1(O)CCCCC1)OC1CCCC1,inactive
5,CC(C)[C@@H](C(=O)O)N1C(=O)c2ccccc2C1=O,inactive
6,Cn1c(=O)c2[nH]c(COCc3nc4c([nH]3)c(=O)n(C)c(=O)n4C)nc2n(C)c1=O,inactive
7,CSc1nc2cc(S(=O)(=O)N3CCCCC3)ccc2s1,inactive
8,O=c1c[n+](CCCC[n+]2cc(=O)o[nH]2)[nH]o1,inactive
9,CC(=O)Nc1ccc2c(c1)C(=Nc1ccc(C(=O)O)cc1)c1ccccc1-2,inactive
10,CC(C)(C)OC(=O)[C@H]([C@@H]1N[C@@H](C(=O)O)C(C)(C)S1)N1C(=O)c2ccccc2C1=O,inactive
11,CC1=C(/C=C\C(=O)O)C(C)(C)CCC1,inactive
12,O=C(Nc1ccc2c(c1)Cc1ccccc1-2)[C@@H]1[C@H](C(=O)O)[C@]2(Cl)C(Cl)=C(Cl)[C@@]1(Cl)C2(Cl)Cl,inactive
13,Nc1cccc2cc(S(=O)(=O)Nc3ccc(C(=O)O)cc3)ccc12,inactive
14,CC[C@H]1C(=O)OC[C@H]1Cc1cncn1C,inactive
15,Nc1nc(N)c2nn(-c3ccc(C(=O)O)cc3)nc2n1,inactive
16,O=S(=O)(c1ccccc1)N1CCC[C@@]2(CCN(Cc3ccccc3)C2)C1,inactive
17,CCOC(=O)C1OC1c1ccccc1 (stereo not given),inactive
18,CC(=O)c1ccc(O)c(CN(C2CCCCC2)C2CCCCC2)c1O,inactive
19,COCCn1c(=O)c(-c2ccccc2)nc2cnc(Nc3ccccc3)nc21,inactive
20,CC(C)CN=C(N)N=C(N)N,inactive

row,SMILES,Potency
1,CC(C)[C@H](Sc1nc(N)nc2nc[nH]c12)C(=O)O,inactive
2,CC(CCN)(CCN)[N+](=O)[O-],inactive
3,CN[C@]1(C)[C@@H]2CC[C@@H](C2)C1(C)C,inactive
4,CN(C)C(=O)c1ccc(-c2nc(Nc3ccc(F)cc3)c3ccccc3n2)cc1,inactive
5,NS(=O)(=O)c1ccc(NC2(C(=O)O)CCCC2)cc1,inactive
6,N#CCCn1c(=O)c(-c2ccccc2)nc2cnc(Oc3cccc(Cl)c3)nc21,inactive
7,CN(C)CCSCCO,inactive
8,Cc1cc2nc([C@H](C)C(=O)c3ccc(Cl)cc3)c(=O)[nH]c2cc1C,inactive
9,O[C@]1(c2ccccc2)c2ccccc2NC2=NCCN21,inactive
10,Nc1nc(SC/C=C\c2ccccc2)c2[nH]cnc2n1,inactive
11,O=C(O)[C@@H]1[C@@H]2C[C@@H]3[C@@H](OC(=O)[C@@H]31)[C@H]2Br,inactive
12,CC[C@H]1CC[C@H]2[C@@H]3CC=C4C[C@H](OC(C)=O)[C@@H](N)C[C@@]4(C)[C@H]3CC[C@@]12C,inactive
13,O=c1c(-c2ccccc2)nc2cnc(Oc3ccccc3)nc2n1C1CC1,inactive
14,C[N@+]1(CCC(=O)c2ccccc2)CC[C@H]2CC[C@H](C2)C1,inactive
15,Cc1ncc(CN=Cc2ccc(Cl)cc2)c(N)n1,inactive
16,CN1CCN(CCCNN)CC1,inactive
17,CN[C@@H]1NC(=O)c2ccccc2N1Cc1ccc(F)cc1,inactive
18,O=C(O)[C@@H](S)[C@H](S)C(=O)O,inactive
19,Cc1cccc(Cl)c1NC[C@H](O)CN1CCN(C)CC1,inactive
20,N#[N+]c1ccc(Nc2ccccc2)cc1,inactive
